The test system of this test is Wnt5a (protein binding on small-molecule microarray). Put plainly: Wnt5a binders on small-molecule microarray, primary screen, biophysical, 635/667 nm fluorescence (AID 1142).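 Further: fluorescence read at 667 nm with signal to noise per printed feature.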 Particulars: 635 nm fluorescence, higher = more signal.
`COCCOC(=O)N1C(=O)[C@@]2(c3cc(C#CC4(O)CCCCCC4)ccc31)[C@H](C(N)=O)[C@H]1C(=O)O[C@H](c3ccccc3)[C@H](c3ccccc3)N1[C@@H]2c1ccccc1OCCO` displayed a composite z-score of 0.507.
In the case of `C=CCN1C(=O)[C@@]2(O[C@@H](CCO)[C@H]([Si](C)(C)c3ccc(OC)cc3)[C@H]2C)c2cc(N3C(=O)c4ccccc4Oc4ccccc43)ccc21`, the composite z-score was determined as 0.485.
To `C[C@]1(C(=O)NC2CC2)c2ccccc2C(=O)N(Cc2ccc(OC(F)(F)F)cc2)[C@H]1c1ccc(CO)cc1` belongs -0.0135; to `CC(C)(C)OC(=O)CC[C@]1(C(=O)N2CCOCC2)N=C(c2ccc(OCCCO)cc2)O[C@H]1c1ccccc1`, 0.959.
Under `C=C[C@@H](C)[C@H](OC(=O)Nc1ccc(SC)cc1)c1ccc(OCCO)cc1` stands -0.403; under `COC(=O)[C@@]1(Cc2ccc(OC)cc2)[C@H]2c3cc(C(=O)N4CCCC4)n(CCc4cc5ccccc5[nH]4)c3C[C@H]2CN1C(=O)c1ccccc1`, 0.409.
To `C=CCNC(=O)[C@@H]1[C@H]2C(=O)O[C@H](c3ccccc3)[C@H](c3ccccc3)N2[C@H](c2ccc(OCCO)cc2)[C@@]12C(=O)N(C(=O)OCCOC)c1ccc(C#CC3=CCCCC3)cc12` belongs 0.335; to `CC(C)C(CO)N1C(=O)[C@]2(C)C3C(=O)OCCC/C=C\[C@H]3OC23C=CCN(c2ccc(Cl)cc2)C(=O)[C@@H]13` (stereo partly specified), -0.269.
Compound `C=CC[C@H](OC(=O)Nc1ccc(OC)cc1)c1ccc(O)c2ccccc12` showed a composite z-score of 0.49.
Compound `COc1cc(CO)cc(I)c1O[C@H]1C=C(C(=O)NCCO)C[C@@H](N(Cc2ccc(F)cc2)C(=O)C2CCCO2)[C@@H]1O` (stereo partly specified) returned a composite z-score of -0.212.
Under `CCCC[C@@H]1C[C@H]1[C@@H](NC(=O)c1ccccc1)c1ccc(Cl)cc1` stands -0.546; under `CN(C)CCCNC(=O)[C@@H]1c2ccccc2C(=O)N(CC23CC4CC(CC(C4)C2)C3)[C@H]1c1ccc(CO)cc1`, 0.528.
`CC(=O)N1Cc2ccccc2C[C@]2(N=C(c3ccc(OCCCO)cc3)O[C@@H]2c2ccccc2)C1=O`: the composite z-score worked out at 0.865.
In the case of `C=CCOC(=O)[C@H]1[C@@H]2C(=O)O[C@@H](c3ccccc3)[C@@H](c3ccccc3)N2[C@@H](c2ccc(OCCOC(=O)[C@H]3C[C@H]4C(=O)N[C@@H](Cc5ccccc5)C(=O)N4[C@H]3c3ccc(O)cc3)cc2)[C@]12C(=O)Nc1ccc(I)cc12`, the composite z-score was 0.72.
To `COC(=O)C1(Cc2ccccc2)C=C2C(=C(C(C)C)C(=O)C2C)CN1` (stereo unspecified) belongs 0.131; to `C=CC[C@]12N=C(c3ccc(OCCCO)cc3)O[C@H]1c1ccccc1N(C)C2=O`, 0.305.
To `CC=CC(O)C1C=CC2C(=O)N(C)C(=O)C2N1N1CCCCC1` (stereo unspecified) belongs 0.251; to `CCCNC(=O)[C@@]1(c2ccc([N+](=O)[O-])cc2)CC(=O)N(C2CCCCC2)[C@@H]1c1ccc(CO)cc1I`, 1.01; to `O=C1C[C@@](C(=O)NCC(F)(F)F)(c2ccc([N+](=O)[O-])cc2)[C@@H](c2ccc(CO)cc2)N1C1CCCCC1`, 0.247.
In the case of `CCOC(=O)C[C@H]1[C@H](OC(=O)c2ccccc2-c2ccccc2)[C@@H](NC(=O)CC(C)C)c2cc(OCCCO)ccc2N1C(=O)c1ccc2ccccc2n1`, the composite z-score turned out to be 0.0056.
To `COc1ccc(C(O)C2C=CC3C(=O)N(C)C(=O)C3N2N2CCCCC2)cc1` (stereo unspecified) belongs 0.345; to `CCCCC(CC)C(O)C1C=CC2C(=O)N(c3ccccc3)C(=O)C2N1Nc1ccc([N+](=O)[O-])cc1` (stereo unspecified), 0.382; to `C=C(C(=O)CC[C@H](OC(C)=O)c1cccc(OCCO)c1)C(C)C`, -0.161.
To `C=C(/C(=C/C[C@@H](OC(=O)c1ccncc1)c1ccccc1OCCO)c1cc(C(=O)OC)ccc1OC)C(C)C` belongs 0.449.
Under `COc1ccc([Si](C)(C)[C@H]2[C@H](CCn3cc([C@H](O)c4ccccc4)nn3)O[C@@]3(C(=O)N(Cc4ccc(N5CCOC5=O)cc4)c4ccccc43)[C@@H]2C)cc1` stands -0.271; under `CC(C)OC(=O)CC(=O)CC(O)c1cccc(C#N)c1` (stereo unspecified), 0.167; under `COc1cc(CO)cc(I)c1O[C@H]1C=C(C(=O)NCCO)C[C@@H](NCc2ccccc2F)[C@@H]1O`, -0.145.
`CC(C)CN1C(=O)[C@@]2(Cc3ccccc31)c1ccccc1C(=O)N(Cc1ccccc1C(F)(F)F)[C@H]2c1ccc(CO)cc1` yielded a composite z-score of -0.331.
`CCOC(=O)[C@@H]1[C@@H]2C(=O)N(CC)C(=O)[C@@H]2C[C@@H]1Sc1ccccc1` displayed a composite z-score of 0.202.
Under `C=CC[C@@H](OC(=O)Nc1ccc(OC)cc1)c1ccc(OCCO)cc1` stands -1.2; under `O=C(NC1CC1)[C@@H]1c2ccccc2C(=O)N(Cc2ccccc2)[C@H]1c1ccc(CO)cc1`, 0.336.
The compound `CC[C@H]1C2=C3C(CC[C@H]4C(OCc5ccc(F)cc5C(F)(F)F)OC[C@](C)([C@@H]34)N(C(=O)OC(C)(C)C)C2)C2COC(=O)OCC21` (stereo partly specified) displayed a composite z-score of 0.0641.
As for `COC(=O)[C@]1(CCS(=O)(=O)c2ccccc2)N=C(c2ccc(OCCCO)cc2)O[C@@H]1c1ccccc1CN=[N+]=[N-]`, the composite z-score was found to be 0.419.
Regarding `C=CCOC(=O)[C@@H]1[C@H]2C(=O)O[C@H](c3ccccc3)[C@H](c3ccccc3)N2[C@H](c2ccc(OCCOC(=O)[C@H]3C[C@H]4C(=O)N[C@@H](CCCCNC(C)=O)C(=O)N4[C@H]3c3cccc(OCCO)c3)cc2)[C@@]12C(=O)Nc1ccc(I)cc12`, the composite z-score was 0.218.
To `O=C1OCCC=C[C@H]2OC34C=CCN(c5ccc(Cl)cc5)C(=O)[C@H]3N(CCCCCO)C(=O)[C@@H]4C12` (stereo partly specified) belongs -0.244.
To `COc1ccc(C(O)C2C=CC3C(=O)N(Cc4ccccc4)C(=O)C3N2n2cnnc2)c2ccccc12` (stereo unspecified) belongs -0.795.
